# Results published in PMC5540273 (PLoS ONE, 2017).
# Values joined by “and” are separate entries in the source; they are usually repeats but may differ in a detail not shown here. Equal entries are not always repeated. Where two headings read alike, the source gives them in different places.
# How the values were obtained:
# DMPK = conditions: concentration: 1 μM, replicates: in singlicate; n = 1
# DRAK1 = tested on: T1, DRAK1; conditions: concentration: 1 μM, replicates: in singlicate, n = 1
# T1 construct: gene STK17A
# DRAK2 = tested on: T2, DRAK2; conditions: concentration: 1 μM, replicates: in singlicate, n = 1
# T2 construct: gene STK17B
# DYRK1A = conditions: concentration: 1 μM, replicates: in singlicate; n = 1
# DYRK1B = conditions: concentration: 1 μM, replicates: in singlicate, n = 1
# DYRK2 = conditions: concentration: 1 μM, replicates: in singlicate, n = 1
# EGFR = conditions: concentration: 1 μM, replicates: in singlicate, n = 1
# EIF2AK1 = conditions: concentration: 1 μM, replicates: in singlicate, n = 1
# EPHA1 = conditions: concentration: 1 μM, replicates: in singlicate; n = 1
# EPHA2 = conditions: concentration: 1 μM, replicates: in singlicate; n = 1
# EPHA3 = conditions: concentration: 1 μM, replicates: in singlicate, n = 1
# EPHA4 = conditions: concentration: 1 μM, replicates: in singlicate, n = 1
# EPHA5 = conditions: concentration: 1 μM, replicates: in singlicate, n = 1
# EPHA6 = conditions: concentration: 1 μM, replicates: in singlicate, n = 1
# EPHA7 = conditions: concentration: 1 μM, replicates: in singlicate; n = 1
# EPHA8 = conditions: concentration: 1 μM, replicates: in singlicate; n = 1
# EPHB1 = conditions: concentration: 1 μM, replicates: in singlicate, n = 1
# EPHB2 = conditions: concentration: 1 μM, replicates: in singlicate, n = 1
# EPHB3 = conditions: concentration: 1 μM, replicates: in singlicate; n = 1
# EPHB4 = conditions: concentration: 1 μM, replicates: in singlicate; n = 1
# 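Also: KINOMEscan kinase panel screen.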
smiles,measurement,setting,value
COCCNC(=O)c1ccc(-c2cc(C(=O)NC3CC3)cc(F)c2C)cc1 [GW868318],%Inh,DMPK,20%
same,%Inh,DRAK1,13%
same,%Inh,DRAK2,0%
same,%Inh,DYRK1A,9%
same,%Inh,DYRK1B,21%
same,%Inh,DYRK2,28%
same,%Inh,EGFR,21%
same,%Inh,EIF2AK1,22%
same,%Inh,EPHA1,29%
same,%Inh,EPHA2,7%
same,%Inh,EPHA3,38%
same,%Inh,EPHA4,21%
same,%Inh,EPHA5,25%
same,%Inh,EPHA6,30%
same,%Inh,EPHA7,4%
same,%Inh,EPHA8,12%
same,%Inh,EPHB1,16%
same,%Inh,EPHB2,7%
same,%Inh,EPHB3,23%
same,%Inh,EPHB4,32%
Cl.Cl.Cl.Fc1ccc(-c2ncn(C3CCNCC3)c2-c2ccnc(Nc3ccccc3)n2)cc1 [SB-238039],%Inh,DMPK,28%
same,%Inh,DRAK1; 1 µM,9% and 3%
same,%Inh,DRAK2; 1 µM,18% and 6%
same,%Inh,DYRK1A,0%
same,%Inh,DYRK1B; 1 µM,6% and 7%
same,%Inh,DYRK2; 1 µM,11% and 0%
same,%Inh,EGFR; 1 µM,90.1% and 72%
same,%Inh,EIF2AK1; 1 µM,0% and 1%
same,%Inh,EPHA1,0%
same,%Inh,EPHA2,0%
same,%Inh,EPHA3; 1 µM,34% and 25%
same,%Inh,EPHA4; 1 µM,8% and 0%
same,%Inh,EPHA5; 1 µM,7% and 10%
same,%Inh,EPHA6; 1 µM,18% and 0%
same,%Inh,EPHA7,0%
same,%Inh,EPHA8,10%
same,%Inh,EPHB1; 1 µM,31% and 0%
same,%Inh,EPHB2; 1 µM,25% and 0%
same,%Inh,EPHB3,0%
same,%Inh,EPHB4,0%
O=C1NC(=O)C(N2CCc3ccccc32)=C1c1cccc(Cl)c1 [SB-408010],%Inh,DMPK,7%
same,%Inh,DRAK1,0%
same,%Inh,DRAK2,0%
same,%Inh,DYRK1A,0%
same,%Inh,DYRK1B,0%
same,%Inh,DYRK2,7%
same,%Inh,EGFR,0%
same,%Inh,EIF2AK1,5%
same,%Inh,EPHA1,3%
same,%Inh,EPHA2,15%
same,%Inh,EPHA3,0%
same,%Inh,EPHA4,19%
same,%Inh,EPHA5,17%
same,%Inh,EPHA6,18%
same,%Inh,EPHA7,0%
same,%Inh,EPHA8,0%
same,%Inh,EPHB1,0%
same,%Inh,EPHB2,3%
same,%Inh,EPHB3,23%
same,%Inh,EPHB4,22%
O=C(NCCNc1ccnc(Nc2ccc(F)cc2)n1)c1cc2ccccc2s1 [GSK1379874],%Inh,DMPK,0%
same,%Inh,DRAK1,8%
same,%Inh,DRAK2,33%
same,%Inh,DYRK1A,2%
same,%Inh,DYRK1B,17%
same,%Inh,DYRK2,15%
same,%Inh,EGFR,23%
same,%Inh,EIF2AK1,0%
same,%Inh,EPHA1,10%
same,%Inh,EPHA2,30%
same,%Inh,EPHA3,0%
same,%Inh,EPHA4,0%
same,%Inh,EPHA5,0%
same,%Inh,EPHA6,0%
same,%Inh,EPHA7,6%
same,%Inh,EPHA8,18%
same,%Inh,EPHB1,0%
same,%Inh,EPHB2,0%
same,%Inh,EPHB3,12%
same,%Inh,EPHB4,0%
CC(C)Oc1ccc2c(-c3ccnc(Nc4ccc(N5CCN(C)CC5)cc4)n3)cnn2n1 [GW696155],%Inh,DMPK,74%
same,%Inh,DRAK1,99.5%
same,%Inh,DRAK2,94.5%
same,%Inh,DYRK1A,61%
same,%Inh,DYRK1B,61%
same,%Inh,DYRK2,91.6%
same,%Inh,EGFR,50%
same,%Inh,EIF2AK1,0%
same,%Inh,EPHA1,48%
same,%Inh,EPHA2,0%
same,%Inh,EPHA3,33%
same,%Inh,EPHA4,1%
same,%Inh,EPHA5,0%
same,%Inh,EPHA6,11%
same,%Inh,EPHA7,7%
same,%Inh,EPHA8,9%
same,%Inh,EPHB1,9%
same,%Inh,EPHB2,0%
same,%Inh,EPHB3,13%
same,%Inh,EPHB4,26%
COC(=O)Nc1nc2cc(Oc3ccc(NC(=O)Nc4cc(F)ccc4F)cc3)ccc2[nH]1.Cl [GW701424],%Inh,DMPK,0%
same,%Inh,DRAK1,2%
same,%Inh,DRAK2,0%
same,%Inh,DYRK1A,5%
same,%Inh,DYRK1B,6%
same,%Inh,DYRK2,0%
same,%Inh,EGFR,35%
same,%Inh,EIF2AK1,0%
same,%Inh,EPHA1,11%
same,%Inh,EPHA2,63%
same,%Inh,EPHA3,8%
same,%Inh,EPHA4,37%
same,%Inh,EPHA5,1%
same,%Inh,EPHA6,75%
same,%Inh,EPHA7,16%
same,%Inh,EPHA8,75%
same,%Inh,EPHB1,37%
same,%Inh,EPHB2,68%
same,%Inh,EPHB3,1%
same,%Inh,EPHB4,53%
CN(C(=O)c1ccc(-c2cc(-c3c[nH]nc3-c3ccccn3)ccn2)cc1)C1CCOCC1 [GW810083],%Inh,DMPK,0%
same,%Inh,DRAK1,1%
same,%Inh,DRAK2,2%
same,%Inh,DYRK1A,0%
same,%Inh,DYRK1B,9%
same,%Inh,DYRK2,9%
same,%Inh,EGFR,0%
same,%Inh,EIF2AK1,0%
same,%Inh,EPHA1,0%
same,%Inh,EPHA2,0%
same,%Inh,EPHA3,27%
same,%Inh,EPHA4,0%
same,%Inh,EPHA5,4%
same,%Inh,EPHA6,0%
same,%Inh,EPHA7,0%
same,%Inh,EPHA8,0%
same,%Inh,EPHB1,0%
same,%Inh,EPHB2,0%
same,%Inh,EPHB3,0%
same,%Inh,EPHB4,0%
COc1ccc(Nc2nccc(N3CCC(NC(=O)Nc4cc(C)ccc4C)C3)n2)cc1 (centres unmarked) [GSK1379741],%Inh,DMPK,0%
same,%Inh,DRAK1,0%
same,%Inh,DRAK2,0%
same,%Inh,DYRK1A,14%
same,%Inh,DYRK1B,0%
same,%Inh,DYRK2,12%
same,%Inh,EGFR,33%
same,%Inh,EIF2AK1,0%
same,%Inh,EPHA1,30%
same,%Inh,EPHA2,0%
same,%Inh,EPHA3,0%
same,%Inh,EPHA4,12%
same,%Inh,EPHA5,0%
same,%Inh,EPHA6,0%
same,%Inh,EPHA7,5%
same,%Inh,EPHA8,2%
same,%Inh,EPHB1,14%
same,%Inh,EPHB2,27%
same,%Inh,EPHB3,8%
same,%Inh,EPHB4,9%
Cn1cc(-c2ccc3c(c2)CCN3C(=O)Cc2ccccc2Cl)c2c(N)ncnc21 [GSK2608885],%Inh,DMPK,0%
same,%Inh,DRAK1,0%
same,%Inh,DRAK2,0%
same,%Inh,DYRK1A,7%
same,%Inh,DYRK1B,12%
same,%Inh,DYRK2,29%
same,%Inh,EGFR,100%
same,%Inh,EIF2AK1,6%
same,%Inh,EPHA1,88%
same,%Inh,EPHA2,77%
same,%Inh,EPHA3,34%
same,%Inh,EPHA4,62%
same,%Inh,EPHA5,0%
same,%Inh,EPHA6,58%
same,%Inh,EPHA7,92%
same,%Inh,EPHA8,93.5%
same,%Inh,EPHB1,43%
same,%Inh,EPHB2,64%
same,%Inh,EPHB3,0%
same,%Inh,EPHB4,15%
COc1ccc(CNC(=O)NC2CCN(c3ccnc(Nc4ccc(OC)cc4)n3)C2)cc1 (centres unmarked) [GSK1379727],%Inh,DMPK,0%
same,%Inh,DRAK1,0%
same,%Inh,DRAK2,0%
same,%Inh,DYRK1A,20%
same,%Inh,DYRK1B,0%
same,%Inh,DYRK2,0%
same,%Inh,EGFR,18%
same,%Inh,EIF2AK1,0%
same,%Inh,EPHA1,0%
same,%Inh,EPHA2,14%
same,%Inh,EPHA3,0%
same,%Inh,EPHA4,10%
same,%Inh,EPHA5,0%
same,%Inh,EPHA6,2%
same,%Inh,EPHA7,0%
same,%Inh,EPHA8,1%
same,%Inh,EPHB1,6%
same,%Inh,EPHB2,0%
same,%Inh,EPHB3,7%
same,%Inh,EPHB4,11%
